Measurements: PubChem BioAssay (NCI)
The panel holds about 83,000 compounds, 20% with a hit somewhere; the sample as a whole holds those more often.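 Testing used 96-well plates and a 48-hour single-concentration exposure. Example: -40 means 40% of the starting cells died.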 Activity calls are given as the source filed them. The calls were made as follows: active = growth percent below 10; inactive = the rest.

What follows are compounds tested on MDA-MB-468 breast (assay: NCI-60 one-dose screen, 48 h (100 = growth as untreated, 0 = no growth, -100 = all killed)). Conditions: 10 µM unless noted.
For CCCCCCC/C=N/NC(=O)c1ccc(-n2cc(-c3ccccc3)nn2)cc1, the growth was 82.6% (inactive).
For Cc1cc(C2(c3cc(C)c(O)cc3C)OS(=O)(=O)c3ccccc32)c(C)cc1O, the growth was 114% (inactive).
In the case of O=C(Nc1ccccc1O)c1ccc(CNC(=O)c2ccsc2Nc2ccnc(C(F)(F)F)c2)cc1, the growth was -17.2% (active).
With C#CC[C@@H]1C[C@]2(C)[C@H]3CC[C@@H]4[C@H]5C(C(=C)C)CC[C@]5(C(=O)NCCN(CCN)CCN)CC[C@@]4(C)[C@]3(C)CC[C@H]2C(C)(C)[C@H]1OC(C)=O (stereo not given in full) the growth was -25.4% (active).
NS(=O)(=O)c1ccc(C(=O)N=Nc2c(O)[nH]c3ccc(Cl)cc23)cc1 was tested, and the growth was 110% (inactive).
With CC(=O)N1N=C(c2ccc(C)cc2)CC1c1cn(-c2ccccc2)nc1-c1cccc(Nc2ccnc3cc(Cl)ccc23)c1 (stereo not given) the growth was 9.76% (active).
With O=C1OCC2=C1C(c1cccc(F)c1)c1cc3c(cc1N2CCO)OCO3 (stereo not given) the growth was 8.27% (active).
O=C(Nc1ccc(N2CCNCC2)cn1)c1[nH]ncc1Nc1ncnc2sccc12 was tested, and the growth was -59.5% (active).
With COc1ccc(C(=O)n2cc(C=O)c3ccccc32)cc1 the growth was 105% (inactive).
For CC(C)(C)c1cc(-n2c(-c3ccc(Cl)cc3)nc3cc(C(=O)Nc4ccc(Cl)cc4)ccc32)n[nH]1, the growth was 51.7% (inactive).
With Cc1nc2ncnc(Cl)c2[nH]1 the growth was 105% (inactive).
With COc1cc(-n2cc(-c3cc(O)c(C/C=C(\C)CCC=C(C)C)c(O)c3)nn2)cc2c1O[C@]1(C)CC[C@@H](O)C(C)(C)[C@H]1C2 the growth was -14.6% (active).
For COc1ccc(-c2nc(SCCC(C)C)nc(N/N=C(/C)c3ccc(N)cc3)c2C#N)cc1, the growth was 103% (inactive).
COc1ccc(-c2nc(Nc3nc4ccccc4[nH]3)nc(N)c2C#N)cc1 was tested, and the growth was 121% (inactive).
In the case of O=C1CSC(c2c(Cl)cccc2Cl)N1c1nc(Cl)cc(=O)[nH]1 (stereo not given), the growth was 117% (inactive).
For O=C(c1ccccc1)c1cc2ccccc2oc1=O, the growth was 97.3% (inactive).
In the case of CCn1cc(C(=O)N/N=C/c2ccc(Br)cc2)c(=O)c2cc(F)c(N3CCNC(C)C3)c(F)c21 (stereo not given), the growth was 82.5% (inactive).
For COc1ccc(OC)c(NC(=O)CCCCCCNC(=O)C(O)(O)C(F)(F)F)c1, the growth was 22.6% (inactive).
COc1ccc(C2SC(C)C(=O)N2CCc2cccs2)cc1OC (stereo not given) was tested, and the growth was 48.1% (inactive).
NC(=NCCCOc1ccc(F)cc1)Nc1ccc(I)cc1 was tested, and the growth was 27.8% (inactive).
With COCCC[C@H]1O[C@@](O)([C@H](C)[C@@H]2CC(OC)C(O)/C=C(C)/C=C(C)/C=C(\C)C(OC3O[C@@H](C)[C@H](O)C(O)[C@@H]3O)C(C)/C=C(C)/C=C(OC)/C=C(\C)C(=O)O2)C(OC)C(O)[C@]1(C)O[C@H]1C[C@@H](O)[C@H](O[C@H]2C[C@](C)(O)[C@H](O)C(C)O2)C(C)O1 (stereo not given in full) the growth was 9.61% (active).
With CC/C(=C(/c1ccc(Cl)cc1)c1ccc(OCCN(CC)CC)cc1)c1ccc(OC)cc1 the growth was 38% (inactive).
N=C(N)c1ccc(-c2ccc(-c3ccco3)o2)cc1F was tested, and the growth was -57.4% (active).
For COC[C@]12CC[C@@H](C)[C@H](C)[C@H]1C1=CC[C@@H]3[C@@]4(C)CCCNC(C)(C)[C@@H]4CC[C@@]3(C)[C@]1(C)CC2, the growth was -6.6% (active).
COc1ccc(-c2nc3sc(-c4ccccc4)c(-c4ccccc4)n3c2/C=C/c2ccc(F)cc2)cc1 was tested, and the growth was 82.7% (inactive).
In the case of Cn1cc(-c2nonc2-c2cn(C)c3ccc(F)cc23)c2ccccc21, the growth was 0.775% (active).
With Cc1cc(Cl)c2ccc(N(C)C)cc2n1 the growth was 94.3% (inactive).
In the case of Cc1ccc(-c2cn(C/C=C3\C=CN(S(=O)(=O)c4ccccc4)CC3)nn2)cc1, the growth was 86.8% (inactive).
Clc1ccc2c(NCCNc3nc(Cl)nc4ccccc34)ccnc2c1 was tested, and the growth was -88.6% (active).
CC(O)c1cccc(/C(N)=N/C(N)=N/c2nc3ccccc3s2)c1 (stereo not given) was tested, and the growth was 103% (inactive).
In the case of CCO/C=N/C1=C(C#N)C(c2ccc(Cl)cc2)c2sc3c(C)cccc3c2O1 (stereo not given), the growth was -3.01% (active).
For N#Cc1ncc(Br)c(NC2CCCCCC2)n1, the growth was 91.9% (inactive).
With CC1(C)NCCC[C@]2(C)[C@H]3CC=C4[C@@H]5C[C@](C)(COC(=O)c6ccccc6C(=O)O)CC[C@]5(C)CC[C@@]4(C)[C@]3(C)CC[C@@H]12 the growth was 29.5% (inactive).
In the case of CCOC(=O)C1=C(C)n2nc(CC#N)c(C#N)c2NC1c1ccc(Cl)cc1 (stereo not given), the growth was 117% (inactive).
For CCn1c(=S)sc2c(Nc3ccc(F)cc3)nc(-c3cccnc3)nc21, the growth was 79.8% (inactive).
